Screening data as filed in PubChem BioAssay.
Vaccinia mCherry: vaccinia inhibition (mCherry reporter) | 310,000 tested, 0.63% active | AID 720579 | Potency, µM (series often up to 36.5 µM), inactives show top-dose activity change, negative = inhibition, usual class: inhibitors | Vaccinia virus mCherry reporter infection, fluorescence; calls by dose curve; tested in A549 cells; further: on the % scale 0 is the no-effect control and ±100 the full control effect; nearly all actives have a fitted effect of over 35% in size
VACV Venus inh: vaccinia inhibition (Venus reporter) | Vaccinia virus Venus reporter expression, fluorescence | Potency, µM (highest dose often 36.5 µM), for inactives: at the highest dose activity change, negative = inhibition, hits mostly inhibitors | 330,000 tested, 0.46% active | AID 720580; calls by dose curve; tested in A549 cells; further: on the % scale 0 is the no-effect control and ±100 the full control effect; nearly all actives have a fitted effect of over 30% in size
Pf growth 96h: P. falciparum growth inhibition at 96 hour, primary screen for plastid delayed-death inhibitors; Potency, µM (doses to about 28.7 µM), for the others: at the top dose activity change, negative = inhibition, actives largely listed as inhibitors; AID 504834; P. falciparum luciferase reporter growth, 96 h; 320,000 tested, 6.9% active; further: on the % scale 0 is the no-effect control and ±100 the full control effect
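Readout is luminescence from an integrated firefly luciferase in P. falciparum. Red cells, 2% hematocrit and 0.05% parasitemia final, were cultured with compound through two parasite generations (96 hours) at 37 C, 5% CO2.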
HCV inhibitor: blocks hepatitis C virus | Potency, µM (top dose mostly 41.8 µM), without a hit: top-dose activity change, negative = inhibition, actives largely listed as inhibitors | Huh7.5.1 HCVcc-Cre infection, luciferase reporter, 44 h | 340,000 tested, 3.4% active; further: on the % scale 0 is the no-effect control and ±100 the full control effect
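Infectious HCV cell culture screen: compound-treated cells (1,000/well, pre-plated 4 h) are infected with HCVcc-Cre at roughly 0.5 moi and grown 44 h. Infection is quantified by luciferase signal after 15 min substrate incubation at room temperature.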
NS1 inh: inhibitors of influenza NS1 protein function; 270,000 tested, 0.4% active; Potency, µM (series often up to 46.1 µM), without a hit: at the top dose activity, positive = more growth; AID 2326; calls by dose curve; further: actives are rising curves; nearly all actives have a fitted effect of over 50% in size
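Recovery from NS1-induced slow growth read by OD600 in budding yeast switched to galactose assay medium (pH 6.0, -URA) at 1:100 dilution. Compound 23 nl per well; the matching strain lacking NS1 serves as control.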
Pf growth 48h: P. falciparum growth inhibition at 48 hours (one generation) | P. falciparum luciferase growth in erythrocytes, 48 h | AID 504832 | 310,000 tested, 5.9% active | Potency, µM (doses to about 28.7 µM), for inactives: at the top dose activity change, negative = inhibition, most hits filed as inhibitors; further: on the % scale 0 is the no-effect control and ±100 the full control effect
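Parasite viability was followed by luminescence of a genomically integrated firefly luciferase. Cultures held 0.1% parasitemia at 2% hematocrit (final), incubated under 5% CO2 at 37 C.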
Starred values were filed as active, the others as inactive; i = inactive; ? = inconclusive; . = no result given; ! = a repeat was not active; [ ] = another dose, or the depositor's remark. In the library only some 11% were active in any assay of this set; here they are far more common. Unless noted, the call rests on the fitted dose curve; in most records, active means well fitted inhibition curve with a large enough effect; inconclusive means small, poorly fitted or top-dose-only effect, or another doubt; inactive means no such curve, though single readings can be large or run the other way. Potency means the concentration at half of the fitted maximal effect.

SMILES	Vaccinia mCherry	VACV Venus inh	Pf growth 96h	HCV inhibitor	NS1 inh	Pf growth 48h
CCOc1cc(/C=N/NC(=O)CN2CCOCC2)ccc1OCc1ccc(Cl)cc1	-24.9%	-24.0%	13.1µM*	-13.2%	-4.2%	?
COc1ccccc1N=NC1C(=O)N(C(N)=S)N=C1C (stereo not drawn)	-13.1%	-24.7%	-24.8%	8.3%	-35.5%	11.3%
O=C(O)c1cccc(NC(=S)NC(=O)c2ccncc2)c1	-4.9%	7.7%	9.28µM*	6.6%	.	32.0%
COCCN(CC1CCCN(C2Cc3ccccc3C2)C1)C(=O)CSC (stereo not drawn)	.	.	?	2.4%	-4.2%	?
CCOC(=O)c1c(NC(=O)/C=C/C(=O)O)sc(C)c1-c1ccc(C)c(C)c1	.	.	17.3%	-1.4%	-0.5%	9.28µM*
COc1ccccc1NC(=O)CSc1nc2nccnc2c(=O)n1CCc1c[nH]c2ccccc12	-23.8%	-21.7%	.	.	.	.
NC(N)=NN=C(c1ccc(F)cc1)c1ccc(C(F)(F)F)cc1	?	12.6µM*	.	?	.	.
COC(=O)C(c1ccccc1)N(Cc1cccc(CN(C(C(=O)OC)c2ccccc2)S(C)(=O)=O)c1)S(C)(=O)=O (stereo not drawn)	-1.6%	-13.6%	10.4µM*	?	16.5%	8.28µM*
O=C(NCCc1ccc(Cl)cc1)c1cc2c(s1)-c1ccccc1OC2	-10.4%	-36.4%	.	.	.	.
CC(=O)Nc1ccc(NC(=O)C2CCN(C(=O)NC3CCCCC3)CC2)cc1	i	-2.8%	5.22µM*	6.3%	1.4%	-3.2%
Cc1[nH]c(-c2ccc3c(c2)OCO3)nc1C(=O)O	11.1%	-5.6%	-17.6%	4.1%	-3.2%	.
O=C(CN1CCN(C(=O)c2ccco2)CC1)Nc1ccccc1-c1ccccc1	.	.	-104.5%	-16.7%	-36.0%	?
COc1cc(CCC(=O)OCC(=O)c2ccc[nH]2)cc(OC)c1OC	-13.2%	-8.2%	2.1%	13.5%	.	-11.6%
O=C(Nc1ccccc1Cl)C1CCCN(c2ncnc3c2nc2n3CCCCC2)C1 (stereo not drawn)	i	-25.2%	6.57µM*	?	-39.2%	?
Nc1cc(N)nc(SCC(=O)c2ccc3c(c2)NC(=O)CO3)n1	i	-9.9%	13.6%	-1.2%	11.6%	27.1%
O=C(Nc1ccccc1C(=O)NCc1ccccc1)c1ccco1	-4.9%	-15.7%	13.1µM*	?	-37.3%	-23.4%
COC(=O)COc1c(Cl)cc(Cl)c2ccc(C)nc12	i	-7.7%	-29.6%	4.9%	.	0.0%
O=C(CNC(=O)c1ccccc1Br)N/N=C\c1cc([N+](=O)[O-])cc(Br)c1O	?	-0.4%	32.6%	2.7%	-45.2%	10.7%
O=C1C(Cl)=C(N2CCOCC2)C(=O)N1c1ccc(Br)cc1	.	.	11.7µM*	-0.8%	1.0%	?
COc1cccc(C2=CC(c3ccc(OC)c(OC)c3OC)n3ncnc3N2)c1 (stereo not drawn)	-19.2%	-1.0%	.	.	.	.
NC(=S)N/N=C/c1cc([N+](=O)[O-])ccc1Cl	?	2.24µM*	12.7%	-8.2%	.	5.8%
O=C(NN=C(Cc1ccccc1)Cc1ccccc1)c1ccc(F)cc1	-12.3%	-17.2%	13.1µM*	-0.3%	-5.4%	-31.7%
O=C(/C=C/c1ccc(Cl)cc1)NCc1ccco1	?	?	?	0.6%	-20.4%	-30.0%
Cc1ccccc1NC(=O)Cc1nc(COC(=O)c2cccc(C)c2O)cs1	-7.3%	-5.7%	-2.1%	-16.2%	-1.7%	3.5%
COc1ccc(S(=O)(=O)N(CC(=O)NN=C2CCN(C)CC2)c2ccc(C)cc2)cc1OC	-19.8%	-21.2%	5.3%	14.9%	27.1%	5.5%
SMILES	Vaccinia mCherry	VACV Venus inh	Pf growth 96h	HCV inhibitor	NS1 inh	Pf growth 48h
COc1ccccc1CNC(=O)c1cn(C)c(=O)c2cc(OC)c(OC)cc12	.	.	?	6.9%	8.2%	.
Cc1ccc2nc(N(CCCN(C)C)C(=O)c3cc(-c4cccs4)nc4ccccc34)sc2c1	.	.	13.1µM*	11.2µM*	-38.9%	-28.6%
CCCCSc1nc2sc3c(c2c(=O)n1-c1ccc(OC)cc1)CCN(C)C3	?	-16.1%	?	-23.5%	6.2%	9.28µM*
COC(=O)[C@@H](NC(=O)N(C1CCCCC1)C1CCCCC1)C(C)C	.	.	1.65µM*	-21.2%	9.5%	-22.1%
CC1CCCC(C)N1C(=O)CSc1nc2ncnc(N)c2[nH]1 (stereo not drawn)	-13.6%	-5.6%	0.738µM*	11.5%	-1.4%	6.4%
O=C(Nc1cc(N2CCOCC2)ncn1)NC1(C(F)(F)F)Oc2ccccc2O1	.	.	-4.3%	?	-6.7%	8.1%
CN1C2CCC1/C(=C/c1ccccn1)C(=O)/C2=C\c1ccccn1	2.51µM*	6.31µM*	0.465µM*	3.55µM*	-59.7%	0.657µM*
O=C(NC1CCCCC1)N1CCN(c2ccc([N+](=O)[O-])cc2)CC1	.	.	?	?	-9.2%	-14.3%
COCOc1cccc(CN2CCC2(C)C(=O)Nc2ccc(C)c(O)c2)c1 (stereo not drawn)	21.3%	-1.8%	.	.	.	.
O=C(O)c1cc([N+](=O)[O-])ccc1C(=O)Nc1cccc([N+](=O)[O-])c1	-5.2%	2.8%	9.4%	-9.1%	12.6%	8.9%
COc1ccc(OC)c(-n2c(C)cc(/C=C3\C(=N)N4N=C(CC(=O)N5CCOCC5)SC4=NC3=O)c2C)c1	13.8%[7.34 µM]	25.2%[7.34 µM]	11.7µM*	4.0%	22.8%	?
NCCCn1c(C(=O)c2cc(Cl)c(N)c(Cl)c2)c2ccc(C(F)(F)F)cc2[n+]1[O-]	-15.5%	?	?	-7.1%	.	6.57µM*
Cc1noc(C)c1COc1ccc(C(=O)N(C)CCOc2ccccc2)cc1	.	.	?	-8.8%	.	?
COc1ccccc1N1CCN(S(=O)(=O)c2cc3[nH]c(=O)c(=O)[nH]c3cc2C)CC1	-10.5%	-9.2%	?	13.8%	-11.6%	9.28µM*
Cc1ccc(CNCc2cc(Cl)ccc2O)cc1	-18.3%	-17.5%	7.38µM*	5.8%	.	2.94µM*
O=C1CCCN1CCNC(=S)Nc1ccccc1	-12.9%	2.2%	0.7%	15.6%	5.1%	.
O=C1c2ccccc2NC(c2ccccn2)N1c1ccc(Cl)cc1 (stereo not drawn)	.	-7.0%	94.0%	11.9%	-8.5%	45.4%
COc1ccc(C(=O)c2c3ccc(C(F)(F)F)cc3[n+]([O-])n2CCCC(N)=O)cc1	-11.2%	-23.1%	?	19.5%	.	?
CCN(CC)c1ccc(CNc2nc3ccccc3n2CCN2CCCCC2)cc1	?	?	5.9%	11.2µM*	3.5%	?
COc1cc(CN(C)c2ccc(S(=O)(=O)N3CCCC3)cn2)ccc1OC(F)F	-18.8%	-17.2%	?	?	.	14.7µM*
Cc1ccn2c(C(=O)N/N=C\c3ccc4c(c3)OCO4)c(C)nc2c1	-12.4%	-22.8%	?	6.0%	-16.8%	-27.2%
CCOC(=O)C(=Cc1cc(=O)c(OC)co1)C(=O)OCC	.	.	?	10µM*	-37.7%	?
